From the supplement of paper PMC9262897, “Low-cost anti-mycobacterial drug discovery using engineered E. coli” (Nature Communications, 2022) come the findings set out here.

What all share (test): growth (OD600 after 10 h); higher = more growth (less inhibition)
Assay [1] concerns E. coli TESEC Alr+ wild-type control. The following applies: compound 0.1 mM; raw OD600 reference: median of DMSO wells 0.241, cell-free background 0.041. How it is done: (§1)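 TESEC Mtb Alr E. coli, or the Alr+ wild-type control, in 384-well plates with Prestwick library compounds at 0.1 mM and 1% DMSO, across arabinose induction levels of 1E3 to 1E7 nM. Growth is read as OD600 after 10 h at 37 °C in triplicate biological replicates.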

Assay [2] concerns E. coli TESEC Mtb Alr. Particulars: compound 0.1 mM. The procedure:
as §1

Another assay relates to E. coli TESEC Mtb Asd. The following applies: compound 0.1 mM. How it is done:
(§2)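 TESEC E. coli strains in which the native enzyme is deleted and replaced by arabinose-inducible Mtb Asd, DapB, CysH or TrpD, each grown in its selective medium. Strains were screened against the Prestwick library at 0.1 mM and 1% DMSO in 384-well format at low and high arabinose induction. Growth is read as OD600 after 10 h in triplicate.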

The test system of another assay is E. coli TESEC Mtb DapB. The following applies: compound 0.1 mM. The procedure:
as §2

Assay [3] deals with E. coli TESEC Mtb Alr. The following applies: compound 0.1 mM. The procedure:
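TESEC Mtb Alr E. coli (ΔaraC ΔtolC ΔentC Δalr ΔdadX, arabinose-inducible Mtb Alr) or the Alr+ wild-type control strain, grown in defined M9-fructose medium without D-alanine in 96-well plates with Prestwick library compounds at 0.1 mM and 1% DMSO. Low Alr induction is 0.1 µM arabinose and high induction is 10 mM arabinose.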
This is another data set of the same source.

The mark [4] stands for this setting: arabinose 1000 nM, raw OD600 reference: median of DMSO wells 0.294, cell-free background 0.041.
Setting [5] is: arabinose 10000 nM, raw OD600 reference: median of DMSO wells 0.264, cell-free background 0.041.
Where [6] appears, read: arabinose 100000 nM, raw OD600 reference: median of DMSO wells 0.201, cell-free background 0.041.
Where [7] appears, read: arabinose 1000000 nM, raw OD600 reference: median of DMSO wells 0.193, cell-free background 0.041.
The mark [8] stands for this setting: arabinose 10000000 nM, raw OD600 reference: median of DMSO wells 0.146, cell-free background 0.041.
[9] abbreviates: arabinose induction (level): High, raw OD600 reference: median of DMSO wells 0.331, cell-free background 0.041.
The mark [10] stands for this setting: arabinose induction (level): Low, raw OD600 reference: median of DMSO wells 0.417, cell-free background 0.041.
The mark [11] stands for this setting: arabinose induction (level): High, raw OD600 reference: median of DMSO wells […], cell-free background 0.041.
Where [12] appears, read: arabinose induction (level): Low, raw OD600 reference: median of DMSO wells 0.227, cell-free background 0.041.
Setting [13] is: arabinose 100 nM, raw OD600 reference: median of DMSO wells 0.413, cell-free background 0.052.
[14] abbreviates: arabinose 10000000 nM, raw OD600 reference: median of DMSO wells […], cell-free background 0.052.

Structures can show the parent of a compound that is named as a salt. ± gives the standard deviation of the averaged measurements.

As to `CC(=O)Oc1ccccc1C(=O)Nc1ncc([N+](=O)[O-])s1` [Nitazoxanide], the growth in assay [1] stood at 0.0514 ± 0.01; in the assay with E. coli TESEC Mtb Alr [2] (setting [4]), 0.0462 ± 0.0042; in the assay with E. coli TESEC Mtb Alr [2] (setting [5]), 0.0417 ± 0.00046; in the assay on E. coli TESEC Mtb Alr [2] (setting [6]), 0.0425 ± 0.0013; in the assay with E. coli TESEC Mtb Alr [2] (setting [7]) it was 0.0434 ± 0.0042; in the assay with E. coli TESEC Mtb Alr [2] (setting [8]), 0.0448 ± 0.0011. The growth was found to be 0.0632 ± 0.0045 with E. coli TESEC Mtb Asd (setting [9]); 0.05953 ± 0.00059 in the assay with E. coli TESEC Mtb Asd (setting [10]); 0.0545 ± 0.0006 with E. coli TESEC Mtb DapB (setting [11]); 0.0559 ± 0.0026 in the assay on E. coli TESEC Mtb DapB (setting [12]); 0.157 ± 0.039 in the assay on E. coli TESEC Mtb Alr [3] (setting [13]); 0.0545 ± 0.0013 with E. coli TESEC Mtb Alr [3] (setting [14]).
`O=c1[nH]c(=O)n([C@H]2C[C@H](O)[C@@H](CO)O2)cc1F` [Floxuridine]: the growth stood at 0.0553 ± 0.00059 in assay [1]; 0.0615 ± 0.0068 in the assay on E. coli TESEC Mtb Alr [2] (setting [4]); 0.04377 ± 0.00025 in the assay on E. coli TESEC Mtb Alr [2] (setting [5]); 0.052 ± 0.0014 with E. coli TESEC Mtb Alr [2] (setting [6]); 0.0434 ± 0.0004 with E. coli TESEC Mtb Alr [2] (setting [7]); 0.05017 ± 0.0005 in the assay on E. coli TESEC Mtb Alr [2] (setting [8]). Besides, the growth was 0.088 ± 0.0059 in the assay with E. coli TESEC Mtb Asd (setting [9]); 0.0873 ± 0.011 in the assay on E. coli TESEC Mtb Asd (setting [10]); 0.129 ± 0.0019 in the assay on E. coli TESEC Mtb DapB (setting [11]); 0.165 ± 0.0032 in the assay with E. coli TESEC Mtb DapB (setting [12]); 0.387 ± 0.0052 in the assay with E. coli TESEC Mtb Alr [3] (setting [13]); 0.0748 ± 0.0061 with E. coli TESEC Mtb Alr [3] (setting [14]).
`C[C@H](CS)C(=O)N1CCC[C@H]1C(=O)O` [Captopril]: the growth came out at 0.259 ± 0.003 in assay [1]; 0.291 ± 0.019 in the assay on E. coli TESEC Mtb Alr [2] (setting [4]); 0.253 ± 0.012 in the assay on E. coli TESEC Mtb Alr [2] (setting [5]); 0.198 ± 0.027 in the assay on E. coli TESEC Mtb Alr [2] (setting [6]); 0.176 ± 0.0095 in the assay with E. coli TESEC Mtb Alr [2] (setting [7]); 0.148 ± 0.011 with E. coli TESEC Mtb Alr [2] (setting [8]). Besides, the growth with E. coli TESEC Mtb Asd (setting [9]) is 0.358 ± 0.044; with E. coli TESEC Mtb Asd (setting [10]), 0.399 ± 0.027; with E. coli TESEC Mtb DapB (setting [11]), 0.187 ± 0.019; with E. coli TESEC Mtb DapB (setting [12]) it was 0.21 ± 0.027; with E. coli TESEC Mtb Alr [3] (setting [13]), 0.41 ± 0.0091; in the assay with E. coli TESEC Mtb Alr [3] (setting [14]) it was 0.382 ± 0.021.
Turning to `CN(C)CCC[C@@]1(c2ccc(F)cc2)OCc2cc(C#N)ccc21` [Escitalopram oxalate], the growth in assay [1] amounted to 0.201 ± 0.0062; in the assay on E. coli TESEC Mtb Alr [2] (setting [4]), 0.281 ± 0.014; with E. coli TESEC Mtb Alr [2] (setting [5]), 0.251 ± 0.015; in the assay on E. coli TESEC Mtb Alr [2] (setting [6]), 0.199 ± 0.0081; with E. coli TESEC Mtb Alr [2] (setting [7]) it was 0.157 ± 0.0041; with E. coli TESEC Mtb Alr [2] (setting [8]), 0.143 ± 0.007. The growth in the assay on E. coli TESEC Mtb Asd (setting [9]) was 0.297 ± 0.14; in the assay with E. coli TESEC Mtb Asd (setting [10]) it was 0.398 ± 0.064; in the assay on E. coli TESEC Mtb DapB (setting [11]), 0.179 ± 0.012; in the assay with E. coli TESEC Mtb DapB (setting [12]) it was 0.202 ± 0.014; in the assay with E. coli TESEC Mtb Alr [3] (setting [13]), 0.412 ± 0.011; with E. coli TESEC Mtb Alr [3] (setting [14]), 0.352 ± 0.0066.
Turning to `CC(C)(C)C(=O)OCOC(=O)[C@@H]1N2C(=O)[C@@H](/N=C/N3CCCCCC3)[C@H]2SC1(C)C` [Pivmecillinam hydrochloride], the growth in assay [1] turned out to be 0.184 ± 0.0062; with E. coli TESEC Mtb Alr [2] (setting [4]) it was 0.249 ± 0.0036; with E. coli TESEC Mtb Alr [2] (setting [5]), 0.282 ± 0.0063; in the assay with E. coli TESEC Mtb Alr [2] (setting [6]), 0.326 ± 0.0058; with E. coli TESEC Mtb Alr [2] (setting [7]), 0.191 ± 0.016; with E. coli TESEC Mtb Alr [2] (setting [8]), 0.191 ± 0.021. Also, the growth in the assay with E. coli TESEC Mtb Asd (setting [9]) amounted to 0.323 ± 0.028; in the assay on E. coli TESEC Mtb Asd (setting [10]) it was 0.363 ± 0.022; in the assay with E. coli TESEC Mtb DapB (setting [11]), 0.218 ± 0.022; in the assay with E. coli TESEC Mtb DapB (setting [12]), 0.222 ± 0.024; in the assay with E. coli TESEC Mtb Alr [3] (setting [13]), 0.4196 ± 0.0028; with E. coli TESEC Mtb Alr [3] (setting [14]), 0.344 ± 0.012.
